Out of some 320,000 compounds screened, about 2,100 (0.66%) were called active. Inconclusive results (about 53%) are left out. Calls come from the whole dose curve; as a rule, active = well fitted inhibition curve with a large enough effect in the signal ratio, with a control signal flat (not every such curve was filed as active); inconclusive = small, poorly fitted or top-dose-only effect, or effect the other way, or a change in a side signal; inactive = flat fitted curve, though single readings scatter; the % refers to the signal ratio. Shown is part of a subset that was picked to be rich in actives.
Assay: qHTS Assay for Lipid Storage Modulators in Drosophila S3 Cells;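 for cell number change: cells counted by Cell Tracker Red CMTPX staining in the red channel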; for lipid storage change, negative = inhibition: % is set by controls: 0 for no effect and ±100 for the full control effect
Settings: BODIPY lipid droplet fluorescence, 18-24 h, cells fed with added oleic acid; cell number change: measured here: cell count max response; series mostly up to 46.1 µM; lipid storage change, negative = inhibition: at the top concentration
Method in brief: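 Laser-scanning cytometry quantifies lipid droplet accumulation (500–530 nm total intensity; droplet/cell object ratio) in oleic acid-fed (400 uM added) Drosophila S3 cells treated with a concentration series. 20 uM Triacsin C defined 100% inhibition.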
Potency is the fitted concentration of half-maximal effect.

SMILES	lipid storage change, negative = inhibition	cell number change [%]	outcome	Potency
COC(=O)[C@@H](NC(=O)NCc1cccc(OC)c1)C(C)C	10.7% (inactive)	-13.3		
COc1cccc(C2=NOC(C(=O)Nc3cccnc3Cl)C2)c1 (centres undefined)	5.17% (inactive)	3.11		
CSc1nsc(SCC(=O)Nc2ccc(C(N)=O)cc2)n1		8.7		6.51 µM (active)
CC(NC(=O)CCC(=O)NC(C)C1COc2ccccc2O1)C1COc2ccccc2O1 (centres undefined)	-3.23% (inactive)	-1.04		
CC(=O)c1cccc(NC(=O)NC2CCCc3ccccc32)c1 (centres undefined)	-3.84% (inactive)	-3.38		
CCOC(=O)C(NC(C)=O)(Nc1cccc(F)c1)C(F)(F)F (centres undefined)		-1.43		4.11 µM (active)
S=c1[nH]nc(COc2ccc3ccccc3c2)o1	7.14% (inactive)	-7.51		
CCOC(=O)c1c(NC(=O)C2CC=CCC2C(=O)O)sc(C)c1CC (centres undefined)	2.17% (inactive)	12.8		
COc1ccc(/C=N/N=C2/NC(=O)CC(C(=O)O)S2)cc1 (centres undefined)			inactive	
COc1cc2c(cc1NC(=O)c1ccc(C(C)(C)C)cc1)CCCC2		-19.1		16.4 µM (active)
Cc1ccc(Cn2ncc(Cl)c(Cl)c2=O)cc1	-3.59% (inactive)	1.44		
COc1ccc(OC)c2[nH]c(=O)c(CCNC(=O)c3ccc(S(=O)(=O)N4CCCC4)cc3)cc12	-1.53% (inactive)	1.32		
CC(=O)NCCNC(=O)c1ccc(-n2c(C)ccc2C)cc1		-0.679	inactive	
CC(=O)NC(c1ccco1)c1cc(F)c2cccnc2c1O (centres undefined)	-4.42% (inactive)	-4.72		
CCOC(=O)N1CCN(CC(=O)N2c3ccccc3Sc3ccccc32)CC1	-11.6% (inactive)	-12.6		
CC(C)(C)C1C/C(=C/c2ccco2)C(=O)/C(=C/c2ccco2)C1 (centres undefined)		-6.47		10.3 µM (active)
CNC(=O)c1ncoc1-c1ccc(Cl)cc1	1.92% (inactive)	12.8		
O=C(CSc1ncccn1)Nc1ccccc1		17.6	inactive	
COc1ccc(NC(=O)C2CCCN2S(=O)(=O)c2ccc(F)cc2)cc1 (centres undefined)	-17.7% [at 9.22 µM] (inactive)	-1.12		
Cc1ccc2c(CN3CCOCC3)cc(=O)oc2c1	8.89% (inactive)	3.55		
CCOc1ccc(Cn2nnc(C(=O)NCCc3ccccc3)c2N)cc1	-7.29% (inactive)	-4.24		
COC(=O)COc1ccc(S(=O)(=O)Nc2ccc(NC(C)=O)cc2)cc1		-0.0647		3.66 µM (active)
CCOc1ccccc1NC(=O)C1CCCN(S(=O)(=O)c2cccc3nsnc23)C1 (centres undefined)	20.9% (inactive)	-15.5		

SMILES	lipid storage change, negative = inhibition	cell number change [%]	outcome	Potency
C[C@H](NC(=O)CCCOc1ccc(Cl)cc1Cl)c1nnc2ccccn12		5.34		18.4 µM (active)
Cc1ccc(C(c2sc3ncnn3c2O)N2CC(C)CC(C)C2)cc1 (centres undefined)	-14% (inactive)	-0.62		
Cc1ccccc1N1C(=O)C(Cl)=C(N2CCCCCC2)C1=O	7.54% (inactive)	-0.204		
COCCn1nnnc1C(c1ccccn1)N1CCN(c2cccc(C)c2C)CC1 (centres undefined)	3.18% (inactive)	1.34		
CSc1nsc(SCC(=O)Nc2nncs2)n1	1.82% (inactive)	10.5		
CC(C)NC(=O)c1cc(-n2cnnc2)ccc1Cl		-14.2		25.9 µM (active)
CCn1nc(C)cc1C(=O)N1CCc2c([nH]c3ccccc23)C1c1cc(F)ccc1F (centres undefined)	-9.5% (inactive)	8.47		
Cc1ccc(S(=O)(=O)N2CCN(C(=O)CSc3ccc(Cl)cc3)CC2)cc1	-23.2% (inactive)	-6.45		
O=C(Nc1ccc(S(=O)(=O)Nc2ncccn2)cc1)C1=COCCO1		6.63	inactive	
O=C1CCc2cc(S(=O)(=O)NC3CCCCC3)cc3c2N1CC3			inactive [at 0.0737 µM]	
O=C(NC(C(=O)c1ccccc1)n1cnccc1=O)c1ccccc1 (centres undefined)	-5.22% (inactive)	-10.1		
O=C(c1ccccc1Cl)N1CCC(c2nc3c(nnn3Cc3ccco3)c(=O)[nH]2)CC1	-9.79% (inactive)	-9.84		
CS(=O)(=O)c1cccc(C(=O)NCc2ccccc2)c1			inactive	
CC(=O)NCCC(=O)Nc1nc(-c2cccs2)c(-c2cccs2)s1	11.3% (inactive)	13.4		
COc1ccccc1/C=N/OC(=O)c1ccc(F)cc1	-0.325% (inactive)	3.91		
CCN(C(=O)CCN1C(=O)/C(=C/c2ccccc2)SC1=S)C1CCS(=O)(=O)C1 (centres undefined)		-2.83		18.4 µM (active)
COc1cc2c(cc1OC)C(=O)N1[C@H]3c4cc(Cl)ccc4OC[C@@H]3[C@H](c3ccccc3)[C@]1(C)C(=O)N2		-5.54		2.06 µM (active)
Cc1ccc(Nc2nc(N)nc(CN3CCN(C)CC3)n2)cc1C	2.99% (inactive)	7.98		
COc1ccc(S(=O)(=O)N(CC(=O)NCc2ccco2)c2ccccc2)cc1			inactive	
NC(=O)c1cc(C(=O)Cc2ccc(Cl)cc2)c[nH]1		23.6	inactive	
Cc1ccc(OCc2ccc(C(=O)NCC3CCCO3)cc2)cc1C (centres undefined)		-8.64		10.3 µM (active)
O=C(N/N=C/c1nn(-c2ccccc2)cc1-c1ccc(Cl)cc1)c1ccncc1	-4.31% (inactive)	11.9		
O=C(COC(=O)c1ccccn1)Nc1c(Cl)cccc1Cl		-5.33		16.4 µM (active)

SMILES	lipid storage change, negative = inhibition	cell number change [%]	outcome	Potency
CCCN=CC1=C(O)CC(c2ccccc2)CC1=O (centres undefined)		5.05	inactive	
COc1ccc([C@@H]2C[C@H](c3ccccc3)Oc3cc(OC)c(OC)c(OC)c32)cc1		-18.2		4.61 µM (active)
COc1cc(NC(=O)c2ccc([N+](=O)[O-])cc2)c(OC)cc1NC(=O)CC(C)C	-0.885% (inactive)	14.3		
O=C1/C(=C/c2ccsc2)N2CCC1CC2		-5.13	inactive	
c1ccc(NC(=NCc2ccco2)c2ccccc2)cc1		0.492	inactive	
O=S(=O)(Nc1ccc(Cl)cn1)c1ccccc1	-4.96% (inactive)	14.4		
CC(C)C(OC(=O)c1ccco1)C(=O)NC1CCCCC1 (centres undefined)	4.26% (inactive)	10.7		
O=c1c2cnn(-c3ccccc3)c2ncn1Cc1ccccc1	1.05% (inactive)	-12.8		
Cc1ccc(Cc2cnc(NC(=O)/C(C#N)=C/c3ccc(-c4ccccc4[N+](=O)[O-])o3)s2)cc1	11.5% (inactive)	-16		
COc1cc(C2/C(=C(\O)c3ccc4c(c3)CC(C)O4)C(=O)C(=O)N2CC2CCCO2)cc(OC)c1OC (centres undefined)		-16		1.3 µM (active)
COc1ccc(NC(=O)CCN2CCCCCC2)cc1	-1.99% (inactive)	-0.671		
COc1ccc(-c2nc(/C=C3\C(C)=Nc4ccccc43)c(O)o2)cc1		8.93	inactive	
CC1CC(C)CN(C(=O)COC(=O)Cc2c[nH]c3ccccc23)C1 (centres undefined)	23% (inactive)			
O=C1c2cccc3c(N4CCCCC4)ccc(c23)C(=O)N1c1ccccn1	22% (inactive)	12.6		
CCC1CN(C(=O)N2CCC(C(=O)NCc3ccc(C)o3)CC2)c2ccccc2O1 (centres undefined)			inactive	
Cc1nnsc1S(=O)c1ccccc1Cl (centres undefined)	14.1% (inactive)	-9.44		
COc1ccc(NC(=O)Nc2ccc3c(c2)CCC3)c(OC)c1	-7.77% (inactive)	9.57		
Cc1ccc(S(=O)(=O)NCc2ccccc2)cc1C(=O)N(C)CC(=O)Nc1c(Cl)cccc1Cl			inactive	
NC(=O)c1ccc(NC(=O)CSc2nnc(-c3ccccn3)n2N)cc1		1.07	inactive	
COc1ccc(CNC(=O)C2=CC(c3ccc(OC)c(OC)c3)=NS(=O)(=O)N2C)cc1	-14.8% (inactive)	-8.36		
COc1ccc(C(=O)N2CCCCC2)cc1S(=O)(=O)Nc1cccc(C(=O)O)c1	-7.55% (inactive)	0.28		
CC(=O)Nc1ccc(S(=O)(=O)Nc2nccc(C)n2)cc1	5.67% (inactive)	1.57		
CC(C)c1ccc(OCCCN2CCCC2)cc1	-5.07% (inactive)	0.741		

SMILES	lipid storage change, negative = inhibition	cell number change [%]	outcome	Potency
CC(C)/C=N/Nc1nc2c(c(=O)n(C)c(=O)n2C)n1C		-4.59	inactive	
CC(=O)N1CCN(S(=O)(=O)c2cccc(C(=O)OCN3C(=O)c4ccccc4C3=O)c2)CC1		22.4	inactive	
O=C1Nc2c(c(=O)[nH]c(=O)n2-c2ccccc2)C(C(F)(F)F)(C(F)(F)F)N1		-18.7		25.9 µM (active)
C1CCC(OCCN2CCN(CCOC3CCCCC3)CC2)CC1		6		25.9 µM (active)
CC(=O)N(/N=C1\Sc2ccccc2C1=O)c1ccccc1	-19.2% (inactive)	-6.02		
CN(c1ccc(C(=O)N2CCCCCC2)cc1)S(=O)(=O)c1ccccc1		-9.4		5.17 µM (active)
O=C(Nc1ccc(S(=O)(=O)N2CCOCC2)cc1)c1ccccc1		-4.33	inactive	
CC12CC(c3ccccc3O1)C(C(=O)NCc1ccccc1)C(=O)N2 (centres undefined)		13.7		29.1 µM (active)
COc1ccc(CNc2ncccn2)cc1OC		2.02	inactive	
Cc1ccccc1Cn1c(C)nc2ccccc21		-15.1		10.3 µM (active)
COc1cccc(NC(=O)COc2ccc(C(=S)N3CCN(C)CC3)cc2OC)c1				8.2 µM (active)
O=c1[nH]c2ccccc2n2c(-c3ccncc3)nnc12	-8.9% (inactive)	-11.8		
Cc1ccc[n+](CC(=O)c2ccc(Cl)cc2)c1	-24.8% (inactive)	2.36		
O=C(Cc1ccccc1)NCC(=O)OCC(=O)c1cccc([N+](=O)[O-])c1	-0.459% (inactive)	9.41		
O=C(Cn1nnc2ccccc21)c1ccc([N+](=O)[O-])cc1	1.88% (inactive)	9.12		
S=C(NCC1CCCO1)Nc1ccccc1 (centres undefined)	-17.6% (inactive)	-0.626		
COc1ccc(Cl)cc1NC(=O)CCn1c(=O)oc2ccccc21			inactive	
CCSc1nnc2c(n1)[nH]c1c(C)cccc12		-28.9		20.6 µM (active)
CCN(CC)S(=O)(=O)c1cccc(C(=O)NC2=NCCS2)c1	-13.9% (inactive)	-2.91		
CCCn1c(C)cc(C(=O)COc2ccc(C)nc2[N+](=O)[O-])c1C	5.96% (inactive)	5.33		
CNCC(=O)N1CCN(c2ncc(C(F)(F)F)cc2Cl)CC1	4.67% (inactive)	-11.3		
COC(=O)C1=C(C)N(Cc2ccccc2)C(=NCc2cccc(Cl)c2)N[C@H]1c1cccc(F)c1		-27.7		20.6 µM (active)
CN(c1ccc(C(=O)N2CCN(c3ccc(F)cc3)CC2)cc1)S(C)(=O)=O			inactive	
